From the supplement of paper PMC12808144
A number with no mark means an inactive call.

How the values were obtained:
NHEM-hTERT = assay: cell viability relative to DMSO control (fraction of DMSO control); higher = less cytotoxic, active = 0.5 or less; conditions: 1 µM; 120 h
How it was run: (§1)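 Three cell types were screened against 315 approved anti-cancer drugs from TargetMol, acoustically pre-spotted in 384-well plates at 1 µM in duplicate over 120 h: NHEM-hTERT immortalized melanocytes (2500/well), patient-derived Mel-DCC-11 and its resistant subline Mel-DCC-11-R (both 1500/well), all in 40 µl per well. The subline was tested alone and with 8 µM of its selecting drug. Viability, measured by luminescence, was normalised to vehicle controls and averaged across duplicates, with ATPlite 1step as the readout.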

Mel-DCC-11-R = assay: cell viability relative to DMSO control (fraction of DMSO control); higher = less cytotoxic, active = 0.8 or less; conditions: 1 µM, 120 h
How it was run: as §1

SMILES	cell viability (NHEM-hTERT)	cell viability (Mel-DCC-11-R; vemurafenib co-treatment 0 µM)	cell viability (Mel-DCC-11-R; vemurafenib co-treatment 8 µM)
O=C1c2c(O)ccc(O)c2C(=O)c2c(NCCNCCO)ccc(NCCNCCO)c21 [Mitoxantrone]	0.695	1.26	0.574 (active)
CC(=O)O[C@]1(C(C)=O)CC[C@H]2[C@@H]3C=C(C)C4=CC(=O)CC[C@]4(C)[C@H]3CC[C@@]21C [Megestrol acetate]	1.04	1.13	1
NC(=O)N1CCC(CC(=O)N2CCC([C@H]3c4ncc(Br)cc4CCc4cc(Cl)cc(Br)c43)CC2)CC1 [Lonafarnib]	0.9	0.926	0.889
Cc1ccc(=O)n(-c2ccccc2)c1 [Pirfenidone]	1.02	1.03	1.1
CC[C@@]1(O)C(=O)OCc2c1cc1n(c2=O)Cc2cc3c(CN(C)C)c(O)ccc3nc2-1.Cl [Topotecan hydrochloride]	0.768	0.645 (active)	0.339 (active)
Cc1ccc(NC(=O)c2ccc(CN3CCN(C)CC3)cc2)cc1Nc1nccc(-c2cccnc2)n1 [Imatinib]	1.24	0.978	1.1
CC(C)(S)[C@@H](N)C(=O)O [Artamine]	1.08	1.12	1.25
CC1=C(CC(=O)O)c2cc(F)ccc2/C1=C\c1ccc(S(C)=O)cc1 (centres undefined) [Sulindac]	0.963	0.986	1.03
CN(C)C(=O)COC(=O)Cc1ccc(OC(=O)c2ccc(N=C(N)N)cc2)cc1.CS(=O)(=O)O [Camostat mesilate]	0.975	1.1	1.21
N#CC[C@H](C1CCCC1)n1cc(-c2ncnc3[nH]ccc23)cn1 [(R)-Ruxolitinib]	1.1	0.967	1.03
Nc1ncn([C@H]2C[C@H](O)[C@@H](CO)O2)c(=O)n1 [Decitabine]	0.907	1.31	0.968
CCN(c1cc(-c2ccc(CN3CCOCC3)cc2)cc(C(=O)NCc2c(C)cc(C)[nH]c2=O)c1C)C1CCOCC1	0.964	0.831	0.967
NCCNc1ccc(NCCN)c2c1C(=O)c1ccncc1C2=O.O=C(O)/C=C\C(=O)O.O=C(O)/C=C\C(=O)O [Pixantrone dimaleate]	0.889	1.62	0.868
CC#CC(=O)N1CCC[C@H]1c1nc(-c2ccc(C(=O)Nc3ccccn3)cc2)c2c(N)nccn12 [Acalabrutinib]	1	1.04	1
COC(=O)C1=C(C)NC(C)=C(C(=O)OC)C1c1ccccc1[N+](=O)[O-] [Nifedipine]	1.03	1.1	1.18
CO[C@H]1C[C@@H]2CC[C@@H](C)[C@@](O)(O2)C(=O)C(=O)N2CCCC[C@H]2C(=O)O[C@H]([C@H](C)C[C@@H]2CC[C@@H](O)[C@H](OC)C2)CC(=O)[C@H](C)/C=C(\C)[C@@H](O)[C@@H](OC)C(=O)[C@H](C)C[C@H](C)/C=C/C=C/C=C/1C [Rapamycin]	0.819	1.54	0.783 (active)
CCOC(N)=O [Urethane]	1.09	0.987	1
CC1CCC(C(C)C)C(O)C1 (racemic) [DL-Menthol]	0.973	1.07	1.08
O=c1[nH]cc(F)c(=O)[nH]1 [Fluorouracil]	1.01	1.14	1.06
CC1(C)CCC(CN2CCN(c3ccc(C(=O)NS(=O)(=O)c4ccc(NCC5CCOCC5)c([N+](=O)[O-])c4)c(Oc4cnc5[nH]ccc5c4)c3)CC2)=C(c2ccc(Cl)cc2)C1	0.502	1.04	1.23
Nc1ccccc1NC(=O)c1ccc(CNc2nccc(-c3cccnc3)n2)cc1 [Mocetinostat]	0.55	0.558 (active)	0.545 (active)
Cc1cc(Nc2ncc(Cl)c(Nc3ccccc3S(=O)(=O)C(C)C)n2)c(OC(C)C)cc1C1CCNCC1	0.88	1.17	0.873
COc1ccc(/C=C\c2cc(OC)c(OC)c(OC)c2)cc1OP(=O)([O-])[O-].[Na+].[Na+] [Fosbretabulin Disodium]	0.64	0.57 (active)	0.421 (active)
